Screening data deposited in PubChem BioAssay by National Center for Advancing Translational Sciences (NCATS).
Compounds with a hit are over-represented: about 10% of the library has one in this group of screens.
Sfp PPTase inh: blocks B. subtilis Sfp PPTase activity. Q9F4F7. Biochemical Sfp PPTase activity, qHTS. Potency, µM, without a hit: largest response in the series, negative = inhibition, most hits filed as inhibitors. 310,000 tested, 3.5% active;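 also: the enzyme is Sfp with the accession as filed and its product quenches rhodamine fluorescence; potency is read from the fitted curve at half-maximal effect; 0% = enzyme reaction without inhibitor and -100% = no enzyme wells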
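Compounds were incubated with enzyme (final 15 nM) for 15 min at room temperature before substrate addition started the reaction. Fluorescence at 525 nm excitation, 598 nm emission was recorded immediately and after 30 minutes.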
G9a inh: blocks human histone lysine methyltransferase G9a | 350,000 tested, 8.8% active | Potency, µM (doses to about 102 µM), without a hit: at the top dose activity, negative = inhibition, hits mostly inhibitors | Q96KQ7 | G9a H3K9 monomethylation, AlphaScreen, 2 h; also: potency is read from the fitted curve at half-maximal effect; nearly all actives have a fitted effect of over 75% in size
Target sequence (Q96KQ7 913-1193 limits assumed): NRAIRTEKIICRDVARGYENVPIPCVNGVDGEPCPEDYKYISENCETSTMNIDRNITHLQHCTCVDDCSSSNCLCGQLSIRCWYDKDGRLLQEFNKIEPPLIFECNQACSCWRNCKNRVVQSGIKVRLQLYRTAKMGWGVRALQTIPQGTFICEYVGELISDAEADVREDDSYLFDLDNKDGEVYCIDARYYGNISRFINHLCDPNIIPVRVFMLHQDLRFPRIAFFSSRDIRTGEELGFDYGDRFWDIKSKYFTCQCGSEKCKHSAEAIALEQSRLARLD
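Compounds were preincubated with 20 nM G9a for 15 min, after which biotinylated H3K9 peptide (500 nM) and SAM (20 uM) started a 2 h room-temperature reaction. Monomethylated product was quantified by antibody-based AlphaScreen chemiluminescence.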
VDR inhibitor: blocks the human vitamin D receptor | P11473 | VDR-SRC2-3 peptide fluorescence polarization, 2 h | Potency, µM, for inactives: max response, negative = inhibition, most hits filed as inhibitors | 400,000 tested, 0.93% active | AID 504847; also: potency is read from the fitted curve at half-maximal effect
Target sequence (P11473 whole entry, looked up): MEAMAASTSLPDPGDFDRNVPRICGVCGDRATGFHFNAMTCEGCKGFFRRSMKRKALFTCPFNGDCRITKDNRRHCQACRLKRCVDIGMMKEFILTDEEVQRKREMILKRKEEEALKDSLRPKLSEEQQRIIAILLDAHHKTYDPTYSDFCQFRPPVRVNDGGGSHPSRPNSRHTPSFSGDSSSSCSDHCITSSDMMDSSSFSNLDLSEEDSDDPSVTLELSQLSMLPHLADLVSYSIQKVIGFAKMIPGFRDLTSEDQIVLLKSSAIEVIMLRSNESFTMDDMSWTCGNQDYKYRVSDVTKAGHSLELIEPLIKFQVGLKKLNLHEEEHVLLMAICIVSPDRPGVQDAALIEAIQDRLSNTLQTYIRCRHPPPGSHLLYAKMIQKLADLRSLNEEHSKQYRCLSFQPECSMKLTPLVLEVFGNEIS
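VDR–SRC2-3 interaction, FP format. Cmpds 23 nl via pintool, brief spin, 2 h ambient incubation.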
PLK1 PBD block: PLK1 (human) polo-box domain binding inhibition | P53350 | 360,000 tested, 2.8% active | Plk1 PBD binding of FITC phosphopeptide, fluorescence polarization | AID 720504 | Potency, µM, for inactives: max response, negative = inhibition, usual class: inhibitors; also: potency is read from the fitted curve at half-maximal effect; series mostly up to about 57 µM; nearly all actives have a fitted effect of over 65% in size
CCT chaperon mod: modulators of cytosolic chaperonin (CCT/TRiC) activity | activity change, % (concentration not given with the values), hits read low | 360,000 tested, 0.3% active | purified chaperonin ATPase assay, HTRF ADP detection, 30 min; in the data active = activity change below about -30%
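Enzyme 40 or 20 nM (batch-dependent) in Tris pH 7.4/KCl/MgCl2/DTT; cpd 76 uM single point; ATP 10 uM; 30 min 37 °C; Transcreener ADP HTRF detection, 30 min RT; ratio 665/615.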
Mm-Cpn inhibitor: inhibitors of Methanococcus maripaludis chaperonin TRiC (MmCpn); purified Mm-Cpn ATPase, ADP Transcreener TR-FRET; Potency, µM (doses to about 76.9 µM), without a hit: top-dose activity, negative = inhibition, usual class: inhibitors; 330,000 tested, 0.031% active; AID 504842; also: potency is read from the fitted curve at half-maximal effect; nearly all actives have a fitted effect of over 80% in size
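Compound-treated chaperonin, 25 nM final, turns over 10 uM ATP at 37°C for 30 min following a 10 min preincubation; ADP generated competes with ADP-d2 for Eu-cryptate antibody, lowering FRET.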
* hit, by the source's call; ? = inconclusive; . = no result given; [ ] = dose if it differs, or a comment. Unless noted, calls follow the shape of the dose curve; as a rule, active = well fitted curve in the direction sought with a large enough effect; inconclusive = small, poorly fitted or top-dose-only effect, or another doubt; inactive = no such curve, though single readings can be large; an effect the other way counts as inactive or inconclusive. Unless noted, % is scaled to controls: 0 for no effect and ±100 for the full control effect.

SMILES	Sfp PPTase inh	G9a inh	VDR inhibitor	PLK1 PBD block	CCT chaperon mod	Mm-Cpn inhibitor
CC(=O)c1c(C)n(-c2ccc(C)cc2C)c2ccc(O)cc12	3.1%	-3.7%[12.7 µM]	17.4%	-6.1%	1.1	-1.5%
CCOc1ccc(NC(=O)CSc2ncc3c(n2)-c2ccccc2N(Cc2ccccc2C)S3(=O)=O)cc1	.	-5.8%[59 µM]	-10.7%	.	.	.
CCCN(CCC)S(=O)(=O)c1ccc(N2CCCCS2(=O)=O)cc1	.	-2.0%[59 µM]	-2.0%	.	.	.
Cc1ccc(NC(=O)C2(C)Cc3ccccc3C(=O)O2)c(C)c1 (stereo unspecified)	.	7.3%[59 µM]	7.9%	.	.	.
Cc1ccc([N+](=O)[O-])cc1NC(=S)NC(=O)c1cccnc1	?	-4.9%	1.4%	-21.3%	-2.3	-3.0%
O=C(c1cccc(OC2CCN(Cc3ccc(F)cc3)CC2)c1)N1CCCC1	16.2%	15.9%[12.7 µM]	-18.0%	21.2µM*	-0.8	-1.3%
O=C(Cn1ncc2c(=O)oc3ccccc3c21)Nc1cc(F)ccc1F	.	-15.3%[59 µM]	-14.5%	.	.	.
O=C(CN1CCOCC1)N/N=C/c1ccc(-c2ccc(C(=O)O)cc2)o1	9.4%	39.8µM*	-2.2%	-5.8%	1.0	-4.4%
COc1cc2nc(C3CCC3)nc(N3CCN(c4ccccn4)CC3)c2cc1OC	79.4µM*	50.1µM*	-14.4%	3.0%	-4.0	0.8%
O=c1[nH]c(=O)n([C@@H]2C[C@H](O)[C@H](CO)O2)cc1C(F)(F)F	33.5%	18.8%[21.5 µM]	2.6%	.	.	.
Cc1ccc(OCc2n[nH]c(=S)n2Cc2ccccc2)cc1	8.0%	?	3.2%	-17.2%	-3.3	2.4%
CCN(C(=O)CSc1nnc(NCCOC)s1)c1c(N)n(Cc2ccccc2)c(=O)[nH]c1=O	.	.	-0.2%	-4.5%	-0.5	.
CC1=CSC2=NC(=O)/C(=C\c3cccn3-c3ccccc3)C(=N)N12	10µM*	2.0%[59 µM]	2.5%	-2.3%	0.4	-12.2%
CN(CC(=O)Nc1ccccc1Cl)C(=O)Cn1cc(C(F)(F)F)cc(Cl)c1=O	.	44.7µM*	-7.3%	-16.1%	-1.8	0.7%
Oc1ccc(CNc2cccc(F)c2F)c2cccnc12	.	1.12µM*	.	.	.	0.5%
COc1ccccc1CNC(=S)Nc1ccc(S(N)(=O)=O)cc1	?	0.3%[2.33 µM]	3.6%	21.2µM*	1.3	0.6%
COc1cc(CN(C(=O)c2cccc(C)c2)c2ccccn2)cc(OC)c1OC	.	3.1%[59 µM]	13.3%	.	.	.
CC(=O)Nc1nonc1-c1nnc(SCc2ccccc2Cl)n1C	.	7.3%[59 µM]	8.7%	.	.	.
COc1ccc(C(=O)Nc2nc(-c3ccccn3)cs2)cc1S(=O)(=O)N1CCOCC1	.	.	?	23.8µM*	-0.9	-15.9%
c1ccc(CC2CCN(c3nc4ccccc4n4nnnc34)CC2)cc1	-6.5%	53.4%[59 µM]	-2.6%	-14.3%	-32.1*	0.2%
CCOC(=O)Cn1c(=O)n(CC2CCCO2)c2nc(-c3cc(OC)ccc3OC)nc(C(N)=O)c21 (stereo unspecified)	.	8.5%[59 µM]	2.6%	.	.	.
CCOC(=O)c1ccc(NC(=O)NNS(=O)(=O)c2cc(OC)ccc2OC)cc1	11.8%	70.8µM*	-3.2%	0.6%	-0.8	?
COc1ccc(-c2nc(NC(=O)c3ccco3)sc2C)cc1	.	.	.	-8.8%	-1.4	.
CCOc1ccc(/C=N/n2c(COc3ccccc3)n[nH]c2=S)cc1OC	56.2µM*	8.91µM*	-11.8%	?	-0.3	2.2%
S=c1[nH]nc(-c2ccccn2)n1/N=C/c1cccc(Cl)c1	0.9%	1.58µM*	-7.5%	?	-4.2	3.8%
SMILES	Sfp PPTase inh	G9a inh	VDR inhibitor	PLK1 PBD block	CCT chaperon mod	Mm-Cpn inhibitor
O=C(CCN1C(=O)/C(=C/c2ccc(F)cc2)SC1=S)NCCCn1ccnc1	-15.9%	50.1µM*	8.4%	-4.4%	0.6	-0.4%
Cn1c(CN(O)S(=O)(=O)c2ccc(Cl)cc2)nnc1C(F)(F)F	19.5%	10µM*	-3.0%	0.6%	-2.5	-4.9%
CCOC(=O)c1cccc(NC(=O)CCc2c(C)nn(-c3ccc(N4CCOCC4)nn3)c2C)c1	.	29.6%[59 µM]	9.2%	.	.	.
O=C1/C(=C\c2cccs2)N=C(c2cccs2)N1Nc1ccccc1	9.1%	39.8µM*	12.8%	-16.0%	-7.1	-0.2%
O=C(O)c1cccc(Nc2ncnc3scc(-c4ccccc4)c23)c1	.	?	1.0%	.	.	.
CN(C)c1ccc(N2C(=O)CSC2=S)cc1	-35.3%	?	89.1µM*	-14.3%	-2.6	-5.9%
Cc1ccc(-c2noc(-c3ccc(NC4CCCC4)c([N+](=O)[O-])c3)n2)cc1	.	1.0%[59 µM]	3.0%	.	.	.
Cc1ccc(OCCn2nnc3sc4c(c3c2=O)CCC(C(C)(C)C)C4)cc1 (stereo unspecified)	.	7.6%[59 µM]	5.1%	.	.	.
Cc1ccc(S(=O)(=O)c2[nH]c(-c3ccccc3)nc2SCC(N)=O)cc1	.	-28.3%[59 µM]	8.2%	.	.	.
CN1CCN(c2ccc(-c3cccc(NC(=O)COc4ccc(Cl)cc4)c3)nn2)CC1	.	50.1µM*	1.8%	-6.9%	0.8	2.6%
O=C(CSc1cccc2cccc(Cl)c12)OCC(=O)N1CCN(C(=O)c2ccco2)CC1	-10.0%	79.4µM*	18.0%	?	0.2	-2.4%
CSCCC(NS(=O)(=O)c1ccc2c(c1)oc(=O)n2C)C(=O)NCc1ccc(Cl)cc1 (stereo unspecified)	.	-18.2%[59 µM]	19.3%	.	.	.
O=C(c1ccc(CS(=O)c2ccccc2Cl)o1)N1CCN(c2ccccn2)CC1 (stereo unspecified)	5.8%	89.1µM*	-4.9%	-4.0%	-1.1	-0.2%
CCCn1c(SCC(O)c2ccccc2)nc2ccccc21 (stereo unspecified)	.	-49.3%[59 µM]	14.9%	.	.	.
Cc1nn(CCCC(=O)O)c(C)c1[N+](=O)[O-]	22.5%	1.5%	-3.7%	6.7%	-3.3	-0.4%
NC(=O)/C(=N\OC(=O)c1ccco1)c1nc(-c2ccc(Br)cc2)cs1	8.9%	.	-16.1%	5.32µM*	-1.4	0.1%
